Here are results for seven molecules from ChEMBL document CHEMBL1961873, “Compounds: GSK PKIS; Assays: Nanosyn kinase panel” (2012).

Experiment [1] relates to Tyrosine-protein kinase ABL1 (Homo sapiens), P00519 [T315I]. Particulars: at 1 µM.
In experiment [2] the test system is Tyrosine-protein kinase ABL1 (Homo sapiens), P00519 [Y253F]. Particulars: at 0.1 µM.
For experiment [3] the test system is unchanged. Particulars: at 1 µM.
Experiment [4] addresses Tyrosine-protein kinase ABL1 (Homo sapiens) (UniProt P00519). To be noted: at 0.1 µM.
The target is the same in experiment [5]. Particulars: at 1 µM.
The target of experiment [6] is ALK tyrosine kinase receptor (Homo sapiens) (UniProt Q9UM73). Particulars: at 0.1 µM.
The target is the same in experiment [7]. Particulars: at 1 µM.
Experiment [8] addresses Tyrosine-protein kinase ABL2 (Homo sapiens) (UniProt P42684). To be noted: at 0.1 µM.
The target is the same in experiment [9]. To be noted: at 1 µM.
The target of experiment [10] is Tyrosine-protein kinase receptor UFO (Homo sapiens) (UniProt P30530). Particulars: at 0.1 µM.
Chain of Tyrosine-protein kinase receptor UFO (Homo sapiens) (P30530 whole entry): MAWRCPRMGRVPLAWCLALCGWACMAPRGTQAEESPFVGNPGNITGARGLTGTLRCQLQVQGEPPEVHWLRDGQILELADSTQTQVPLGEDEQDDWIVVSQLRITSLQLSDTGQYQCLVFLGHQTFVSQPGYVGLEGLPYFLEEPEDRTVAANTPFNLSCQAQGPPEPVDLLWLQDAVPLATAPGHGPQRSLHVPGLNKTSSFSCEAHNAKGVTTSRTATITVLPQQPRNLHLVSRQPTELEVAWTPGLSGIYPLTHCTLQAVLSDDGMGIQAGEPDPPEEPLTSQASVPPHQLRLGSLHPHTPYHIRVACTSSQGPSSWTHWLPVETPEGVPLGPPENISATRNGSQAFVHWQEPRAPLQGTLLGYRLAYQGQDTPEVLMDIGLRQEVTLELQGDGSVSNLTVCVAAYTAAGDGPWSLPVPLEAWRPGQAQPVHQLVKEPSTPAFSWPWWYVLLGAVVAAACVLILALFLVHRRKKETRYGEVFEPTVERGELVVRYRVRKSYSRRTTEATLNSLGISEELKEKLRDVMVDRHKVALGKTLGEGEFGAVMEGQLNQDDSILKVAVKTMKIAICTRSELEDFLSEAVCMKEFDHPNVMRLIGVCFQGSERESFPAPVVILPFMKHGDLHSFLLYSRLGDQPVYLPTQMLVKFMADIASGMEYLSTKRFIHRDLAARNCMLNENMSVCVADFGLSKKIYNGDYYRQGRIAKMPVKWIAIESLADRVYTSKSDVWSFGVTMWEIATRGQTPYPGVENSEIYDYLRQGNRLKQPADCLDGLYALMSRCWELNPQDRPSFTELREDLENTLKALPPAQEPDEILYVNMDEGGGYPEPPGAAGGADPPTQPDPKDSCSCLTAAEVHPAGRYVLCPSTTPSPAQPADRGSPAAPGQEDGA
Experiment [11] has the same target. Particulars: at 1 µM.
Experiment [12] addresses Tyrosine-protein kinase Blk (Homo sapiens) (UniProt P51451). Particulars: at 0.1 µM.
Experiment [13] has the same target. Particulars: at 1 µM.
Experiment [14] addresses T1, Cytoplasmic tyrosine-protein kinase BMX (Homo sapiens) (UniProt P51813).
T1 sequence (whole entry): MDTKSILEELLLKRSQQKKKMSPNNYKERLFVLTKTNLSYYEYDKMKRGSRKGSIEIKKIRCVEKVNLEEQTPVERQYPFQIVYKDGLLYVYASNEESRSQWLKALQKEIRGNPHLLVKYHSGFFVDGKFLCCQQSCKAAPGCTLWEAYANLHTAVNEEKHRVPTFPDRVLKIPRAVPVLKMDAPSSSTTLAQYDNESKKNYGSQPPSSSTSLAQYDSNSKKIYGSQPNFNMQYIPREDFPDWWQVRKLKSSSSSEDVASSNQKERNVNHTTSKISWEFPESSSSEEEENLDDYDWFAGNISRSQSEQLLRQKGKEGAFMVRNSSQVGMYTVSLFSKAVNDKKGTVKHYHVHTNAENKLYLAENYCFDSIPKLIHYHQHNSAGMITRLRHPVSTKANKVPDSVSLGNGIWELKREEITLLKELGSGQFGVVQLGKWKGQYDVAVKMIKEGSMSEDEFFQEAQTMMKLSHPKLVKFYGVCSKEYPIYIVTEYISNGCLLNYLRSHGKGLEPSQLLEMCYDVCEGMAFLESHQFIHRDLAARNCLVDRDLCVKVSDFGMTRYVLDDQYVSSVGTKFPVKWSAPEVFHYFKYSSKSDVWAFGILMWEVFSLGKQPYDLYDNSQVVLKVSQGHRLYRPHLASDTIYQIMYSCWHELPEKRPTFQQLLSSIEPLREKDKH
Particulars: at 0.1 µM.

Experiment [15] deals with T1, Cytoplasmic tyrosine-protein kinase BMX (Homo sapiens). To be noted: at 1 µM.
The target in experiment [16] is Protein-tyrosine kinase 6 (Homo sapiens) (UniProt Q13882). To be noted: at 0.1 µM.
Chain of Protein-tyrosine kinase 6 (Homo sapiens) (Q13882 whole entry, looked up): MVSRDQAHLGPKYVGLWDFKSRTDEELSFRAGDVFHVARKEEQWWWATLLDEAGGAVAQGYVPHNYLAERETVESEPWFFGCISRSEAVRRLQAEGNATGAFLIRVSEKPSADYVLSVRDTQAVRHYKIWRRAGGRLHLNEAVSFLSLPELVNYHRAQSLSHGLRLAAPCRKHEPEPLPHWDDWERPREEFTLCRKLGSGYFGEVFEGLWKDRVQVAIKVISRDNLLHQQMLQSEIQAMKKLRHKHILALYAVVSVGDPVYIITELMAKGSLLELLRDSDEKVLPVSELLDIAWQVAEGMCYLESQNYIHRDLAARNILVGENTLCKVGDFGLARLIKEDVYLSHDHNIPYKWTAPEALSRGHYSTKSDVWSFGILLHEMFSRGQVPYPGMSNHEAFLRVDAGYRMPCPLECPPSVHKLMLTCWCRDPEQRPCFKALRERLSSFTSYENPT
Experiment [17] shares this target. Particulars: at 1 µM.
In experiment [18] the target is Tyrosine-protein kinase BTK (Homo sapiens) (UniProt Q06187). To be noted: at 0.1 µM.
Chain of Tyrosine-protein kinase BTK (Homo sapiens) (Q06187 whole entry): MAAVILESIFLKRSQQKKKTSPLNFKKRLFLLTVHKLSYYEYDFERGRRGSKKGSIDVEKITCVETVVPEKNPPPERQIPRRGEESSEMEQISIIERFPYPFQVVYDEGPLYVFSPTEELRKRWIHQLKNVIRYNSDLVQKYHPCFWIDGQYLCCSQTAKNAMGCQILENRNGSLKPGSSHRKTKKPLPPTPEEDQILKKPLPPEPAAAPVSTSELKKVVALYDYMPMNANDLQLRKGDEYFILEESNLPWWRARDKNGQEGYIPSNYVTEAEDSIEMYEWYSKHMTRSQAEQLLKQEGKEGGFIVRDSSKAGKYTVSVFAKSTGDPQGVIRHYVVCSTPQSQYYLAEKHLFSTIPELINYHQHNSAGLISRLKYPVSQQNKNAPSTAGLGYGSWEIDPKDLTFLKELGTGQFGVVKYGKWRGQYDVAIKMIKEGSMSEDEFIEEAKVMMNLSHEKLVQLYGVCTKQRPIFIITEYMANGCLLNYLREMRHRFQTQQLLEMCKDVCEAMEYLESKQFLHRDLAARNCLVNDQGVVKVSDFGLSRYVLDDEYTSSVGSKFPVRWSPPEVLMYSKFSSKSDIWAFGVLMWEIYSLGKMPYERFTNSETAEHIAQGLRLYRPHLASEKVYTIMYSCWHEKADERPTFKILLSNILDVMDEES
For experiment [19] the target is unchanged. To be noted: at 1 µM.
In experiment [20] the target is Tyrosine-protein kinase CSK (Homo sapiens) (UniProt P41240). To be noted: at 0.1 µM.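 Note: value given is the averaged percent inhibition of CSK kinase activity, from the GSK PKIS kinase inhibitor set screening panel.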
Chain of Tyrosine-protein kinase CSK (Homo sapiens) (P41240 2-450 limits assumed): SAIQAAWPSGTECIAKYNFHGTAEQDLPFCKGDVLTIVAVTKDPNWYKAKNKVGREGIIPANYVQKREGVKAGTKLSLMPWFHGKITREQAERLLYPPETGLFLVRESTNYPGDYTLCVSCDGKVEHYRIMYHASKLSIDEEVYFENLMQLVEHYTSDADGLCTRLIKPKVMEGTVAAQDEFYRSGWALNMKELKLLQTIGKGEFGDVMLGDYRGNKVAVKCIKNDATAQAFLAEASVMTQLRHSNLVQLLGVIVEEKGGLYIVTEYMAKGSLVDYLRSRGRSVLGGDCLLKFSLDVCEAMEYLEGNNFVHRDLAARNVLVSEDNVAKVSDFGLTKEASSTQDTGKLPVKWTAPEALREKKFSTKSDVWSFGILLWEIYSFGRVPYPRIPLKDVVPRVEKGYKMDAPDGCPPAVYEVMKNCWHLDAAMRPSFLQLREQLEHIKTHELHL

Chain of Tyrosine-protein kinase ABL2 (Homo sapiens) (P42684 whole entry): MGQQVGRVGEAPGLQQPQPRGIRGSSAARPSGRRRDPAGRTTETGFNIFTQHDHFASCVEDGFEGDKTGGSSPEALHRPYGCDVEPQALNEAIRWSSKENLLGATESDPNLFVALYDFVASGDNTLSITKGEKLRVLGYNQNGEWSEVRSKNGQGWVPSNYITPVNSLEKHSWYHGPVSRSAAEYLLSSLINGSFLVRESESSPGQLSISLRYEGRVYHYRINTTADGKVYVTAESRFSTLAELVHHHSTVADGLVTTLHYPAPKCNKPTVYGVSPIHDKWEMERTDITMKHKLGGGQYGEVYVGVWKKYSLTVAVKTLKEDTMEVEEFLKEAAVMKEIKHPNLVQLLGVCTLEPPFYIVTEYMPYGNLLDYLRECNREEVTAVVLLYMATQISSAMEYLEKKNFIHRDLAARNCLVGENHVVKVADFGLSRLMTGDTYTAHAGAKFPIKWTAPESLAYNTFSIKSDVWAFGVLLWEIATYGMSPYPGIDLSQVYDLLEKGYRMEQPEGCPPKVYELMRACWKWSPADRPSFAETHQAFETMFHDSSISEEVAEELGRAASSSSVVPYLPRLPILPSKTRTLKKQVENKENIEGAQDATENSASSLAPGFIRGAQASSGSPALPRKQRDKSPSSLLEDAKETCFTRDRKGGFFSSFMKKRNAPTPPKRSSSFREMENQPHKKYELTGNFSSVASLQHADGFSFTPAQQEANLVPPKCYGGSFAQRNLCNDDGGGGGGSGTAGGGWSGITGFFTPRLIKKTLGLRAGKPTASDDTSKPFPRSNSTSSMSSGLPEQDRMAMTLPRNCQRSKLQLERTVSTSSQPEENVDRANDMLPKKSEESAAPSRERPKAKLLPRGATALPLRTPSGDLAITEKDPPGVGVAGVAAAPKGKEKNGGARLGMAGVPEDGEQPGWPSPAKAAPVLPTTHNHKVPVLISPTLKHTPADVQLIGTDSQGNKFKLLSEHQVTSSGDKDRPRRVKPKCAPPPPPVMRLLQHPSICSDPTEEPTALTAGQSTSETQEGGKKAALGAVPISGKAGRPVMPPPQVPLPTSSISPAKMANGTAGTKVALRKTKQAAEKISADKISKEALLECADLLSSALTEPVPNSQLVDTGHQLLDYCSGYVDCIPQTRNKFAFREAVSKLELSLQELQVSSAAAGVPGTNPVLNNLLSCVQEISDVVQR
Chain of Tyrosine-protein kinase Blk (Homo sapiens) (P51451 2-505 limits assumed): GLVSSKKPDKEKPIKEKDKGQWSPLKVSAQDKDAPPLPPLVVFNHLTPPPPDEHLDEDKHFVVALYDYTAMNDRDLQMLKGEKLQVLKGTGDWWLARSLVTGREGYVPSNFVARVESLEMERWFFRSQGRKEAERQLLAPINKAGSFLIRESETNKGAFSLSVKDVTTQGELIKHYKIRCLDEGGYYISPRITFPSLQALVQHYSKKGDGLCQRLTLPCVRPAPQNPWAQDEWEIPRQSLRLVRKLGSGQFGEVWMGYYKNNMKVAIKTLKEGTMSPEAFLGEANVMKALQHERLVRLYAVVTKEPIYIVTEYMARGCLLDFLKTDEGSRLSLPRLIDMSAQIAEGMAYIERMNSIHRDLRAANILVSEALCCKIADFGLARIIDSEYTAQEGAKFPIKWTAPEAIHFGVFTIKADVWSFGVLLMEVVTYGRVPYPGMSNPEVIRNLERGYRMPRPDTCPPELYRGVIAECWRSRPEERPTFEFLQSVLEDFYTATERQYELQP

For `c1ccc(-c2nc3n(c2-c2ccc4c(c2)OCO4)CCC3)nc1`, the inhibition in [1] is 6.07%; in [2], 1.92%; in experiment [3], 3.95%; in experiment [4] it was 0.85%; in experiment [5], 6.39%; in [6], 0.99%. The inhibition in experiment [7] is 1.4%; in experiment [8], 0.69%; in [9], 4.67%; in experiment [10], -1.96%; in [11], -5.46%; in experiment [12] it was 0.54%. Further, the inhibition in experiment [13] was 3.25%; in [14] it was -1.29%; in experiment [15], 1%; in experiment [16], 0.9%; in [17], 2.26%; in [18] it was -0.42%. For the same molecule, the results for the inhibition in experiment [19] and in experiment [20] were -1.35% and 1.01%, respectively.

For `CN1CCC(n2cnc(-c3ccc(F)cc3)c2-c2ccnc(Nc3ccccc3)n2)CC1`, the inhibition in [1] was 4.98%; in experiment [2], 3.47%; in [3], 9.91%; in experiment [4] it was 1.69%; in [5], 11%; in experiment [6], 1.58%. Moreover, the inhibition is 2.39% in experiment [7]; 3.42% in [8]; 10.2% in experiment [9]; -2.82% in experiment [10]; -1.45% in [11]; 2.74% in experiment [12]. Besides, the inhibition was 7.18% in experiment [13]; 6.66% in [14]; 5.4% in experiment [15]; 2.56% in experiment [16]; 13.2% in [17]; -0.86% in [18]. In addition, the inhibition in [19] was 1.25%; in [20], 5.97%.

Take `COc1cc2c(cc1Nc1nc(Nc3ccsc3C(N)=O)c3cc[nH]c3n1)N(C(=O)CN(C)C)CCC2(C)C`: the inhibition in [1] worked out at 3.95%; in experiment [2] it was 3.45%; in [3] it was 4.27%; in experiment [4], 2.57%; in [5], 6.2%; in experiment [6] it was 95.7%. The inhibition in experiment [7] was determined as 78.5%; in [8], 2.86%; in experiment [9] it was 4.17%; in experiment [10] it was 47.4%; in [11] it was 85.5%; in [12] it was 3.19%. Also, the inhibition in [13] was determined as 6.26%; in experiment [14], 3.79%; in experiment [15], 5.73%; in experiment [16], 5.95%; in [17], 19.2%; in experiment [18], 0.08%. Further, the results for the inhibition in experiment [19] and in [20] were 1.1% and 2.59%, respectively.

On to `Cc1cccc2c1NC(=O)/C2=N\Nc1ccc(S(N)(=O)=O)cc1`, for which the inhibition in experiment [1] was found to be 0.76%; in [2] it was 4.21%; in experiment [3] it was 11.3%; in [4], 5.35%; in [5] it was 11.4%; in experiment [6], 2.99%. Further, the inhibition was 4.7% in experiment [7]; 3.22% in [8]; 10.1% in experiment [9]; -3.51% in experiment [10]; -0.34% in [11]; 1.72% in [12]. For the same molecule, the inhibition was 5.96% in [13]; -0.08% in experiment [14]; 2.79% in [15]; 0.03% in experiment [16]; 1.67% in experiment [17]; 1.48% in experiment [18]. Besides, the inhibition in [19] was determined as 1.48%; in experiment [20], 3.78%.

Regarding `Fc1ccc(-c2nn3ccccc3c2-c2ccncc2)cc1`, the inhibition in experiment [1] amounted to 4.09%; in experiment [2] it was 1.97%; in [3], 4.11%; in experiment [4], 1.42%; in [5], 9.29%; in experiment [6] it was 0.44%. Further, the inhibition in experiment [7] is 1.88%; in [8], 3.94%; in experiment [9] it was 7.98%; in experiment [10], -2.22%; in experiment [11] it was 0.78%; in experiment [12] it was 0.92%. Further, the inhibition in [13] was 2.66%; in experiment [14], -1.75%; in experiment [15], 1.42%; in experiment [16] it was -1.18%; in experiment [17], 7.58%; in experiment [18] it was -2.02%. Moreover, the inhibition in experiment [19] was -1.29%; in [20] it was -0.04%.

For `COc1ccc(-c2oc3ncnc(N)c3c2-c2ccc(NC(=O)Nc3cc(C(F)(F)F)ccc3F)cc2)cc1`, the inhibition in experiment [1] is 64.3%; in experiment [2] it was 9.77%; in experiment [3], 54.4%; in [4] it was 7.54%; in experiment [5], 52.3%; in experiment [6], 2.32%. The inhibition in experiment [7] was found to be 8.5%; in experiment [8] it was 13.6%; in experiment [9] it was 68.1%; in experiment [10] it was 21.3%; in experiment [11] it was 82.1%; in [12], 5.14%. Further, the inhibition amounted to 41.2% in [13]; 8.1% in experiment [14]; 59.5% in experiment [15]; 3.11% in experiment [16]; 25.4% in [17]; 1.43% in [18]. Besides, the inhibition was found to be 13.3% in experiment [19] and 10.9% in experiment [20].

Consider `c1ccc(COc2ccc(Nc3ncnc4ccc(-c5ccco5)cc34)cc2)cc1`, for which the inhibition was found to be 1.49% in experiment [1]; 0.09% in experiment [2]; 0.37% in [3]; 2.97% in [4]; 1% in experiment [5]; 1.38% in experiment [6]. Moreover, the inhibition was 2.45% in experiment [7]; 2.41% in experiment [8]; 4.34% in experiment [9]; 0.76% in [10]; 2.06% in experiment [11]; 1.56% in experiment [12]. The inhibition in [13] was 3.68%; in experiment [14], -1%; in [15], 2.02%; in [16], 1.6%; in experiment [17], 2.35%; in experiment [18] it was 0.63%. Also, the results for the inhibition in [19] and in experiment [20] were 1.73% and 0.39%, respectively.
